Assay results as given in the supplement of paper PMC6555819.

tested on: VDR:RXRa (NR concentration 270 nM, RXRa partner concentration 90 nM); assay: PBM binding z-score (relative to random genomic background probes); higher = stronger binding; sequences stand for … in GC…GCGATTGACAGCGTAGAATGAAGG
Protocol: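 Protein-binding microarray (Agilent 4x180K custom design, double-stranded 60-nt probes: 5' GC cap, 34-nt variable region, 24-nt constant primer region; full probe sequence given). Purified or IVT nuclear receptor:RXRα heterodimers (3:1 NR:RXRα, mostly 270:90 nM) or homodimers were incubated for 1 h in PBS with 2% milk and no ligand, then detected with Alexa488 antibodies. Fluorescence from o1-orientation probes (~5 replicates averaged) was converted to z-scores against 500 random hg19 background probes. Variable regions are seed direct-repeat (DR0–DR5) sites, all their single-nucleotide variants and half-site ablations.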

Sequence	PBM binding z-score
AGAATGTGGTTATACGTAGATCAGGGAAGAAAGT	0.0519
CCGACTGGGGCAAGGTTACCACAACGCACAGCCA	0.188
ATCGAAAGGTCGATGTGAGTATAGAGAAAGGGAA	1.97
ATATGTACGTTACATCCGGGTCATTCAGGCTATG	3.54
AGAACGAGGGCACGCTGAGTTGCTAGCAGAGTAG	1.18
TCATATAAGTAATACAGGTGAAAGTCGGCATCTA	1.16
AATACAGGGTCATCATAGGCCAGAGTACGCACAG	5.14
TAGCCTAGGTCAGATCGGGCCAGTTTACGCTATA	0.663
CCGACTGGGGCAAAGGTTAGCATACTCAGTACGA	0.691
ATCGAAAGGTCGAAGGTGTGTATACCCACCCGAA	2.43
ACAGACATGTGAGTGAAGGTAACTCAGCTGGACG	-0.252
GTACCAAGGTGAATAGGTTGTTGATGAGTAGGCG	1.38
TCATATAGGTAGTACAGGTGAAAGTCGGCATCTA	0.794
TCTTGTAGATGAATAGAGGTTAAGAAAGTGCGCT	1.94
ACTAGCAGGCCAAGTTTGGGTAACTCAAACAAAG	-0.517
TCTTGTAGATCAATAGAGGTTAAGAAGGTGCGCT	1.91
CGAACTAGGTCATCAAGGACAGTGAATACATTGA	5.54
CCTACTGGGCCAAAAAGGTCATTGAAGCCGATAA	4.54
TCATTTAGGTAATACAGGTGAAAGTCGGCATCTA	1.18
CAAACTAGGTGACCGGAAGGTCAAAGTCCGCATG	4

Sequence	PBM binding z-score
GCCCGGAGGACAAGGTCAGAGCTTTGTCCGTAGA	1.11
GCTTACGGGTTAAAGGTTATAGCATGAATAGAAT	3.18
CATACTGGGCCAAAGGTCATTGATTCCAATGCTC	5.1
ATCGACAGGTCGAAGGTGAGTATACCCACCCGAA	0.627
GCTATTAGTTGAAAGGGCTACCGAATGATTCTCG	-0.406
ATCCCAAGGTGATCGTGAGGTCGTTGATACTAAC	2.87
ATCTCTAGGTAAAGATAGTTCAGTAAATGCAAAT	1.22
ATCTCGAGGTAAAGATAGTTCAGTGAATGCAAAT	1.23
CGTCCTAGGTCAATGCTAGGTCAGTGAAAGCATT	3.02
CTCGAAAGGTCGTGCTCAGGTGACTATACCAAAC	3.53
CCTTAAGGGTCACTCCAGGTTATAGCATCGGAGT	5.13
CAAACTAGATCACCGGAAGGTCAAAGTCCGCATG	3.03
ACTAGTTGGGCAGCTGAGGTCACACACAATTCGG	3.72
ATCTCTAGGTAACAAGTTCAGTGGAAGAGAGGAC	2
CCGACTGGGGCAAGGTTGCCATAACGCACAGCCA	-0.351
ATCGAAAGATCGTGAGGTGAGTATACAGAAAGGC	-0.0654
GTAACAAGGTGAATAGGTCGTTGATGAGTAGGCG	1.22
GGAACGAGGGCAAAGTGGATAGCATCTGTCGACG	1.08
TAGCATAGGTCATTGGGCCAGTATAGTACGCATC	3.27
CCGACTGGGGCATAAGGTTAGCATAAGCCAGCCC	-0.409
